Test results from PubChem BioAssay AID463195 (Sanford-Burnham Center for Chemical Genomics, 2010).
The campaign covered roughly 330,000 compounds. About 4,600 (1.4%) were called active.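 How the source made its calls: active means inhibition of 40% or more at the single tested concentration; inactive means the rest.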 Shown is part of a subset that was picked to be rich in actives.

Test: wild-type TIM10 yeast growth inhibition – luminescence, uHTS, counter-screen for tim10-1 yeast inhibitor project, primary screen (AID 463195);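 further: wild-type TIM10 isogenic control strain grown at permissive 25 °C; 0% = DMSO yeast wells and 100% = minimal medium wells without yeast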
Conditions: S. cerevisiae TIM10 strain growth, BacTiter-Glo luminescence, 24 h; at 10 µM; active compounds read high
In the case of `CCOC(=O)C(CCOc1cccc(CC)c1)C(=O)OCC`, the inhibition is reported as 9.43% (inactive). For `Oc1cccc2ccc(/C=C/c3ccc(Br)s3)nc12`, the inhibition was 15.2% (inactive). With `CCN(/N=C/c1ccccc1)c1cc(=O)n(C)c(=O)[nH]1` the inhibition was 19.2% (inactive). In the case of `CSc1nc2nc(-c3cccc(C(F)(F)F)c3)ccn2n1`, the inhibition is reported as -28% (inactive). For `N/C(=N\OC(=O)CCc1ccccc1)c1ccc(Cl)cc1`, the inhibition was 57.5% (active). In the case of `Cc1cc(N)n2nc(-c3ccc(C(C)(C)C)cc3)cc2n1`, the inhibition is reported as 45.3% (active). In the case of `CC(=O)c1c(OCC(=O)N(C)C2CCCCC2)ccc2c(C)cc(=O)oc12`, the inhibition is reported as 5.61% (inactive). For `O=C1c2ccccc2C(=O)c2c1cccc2N1CCN(Cc2ccccc2)CC1`, the inhibition was 41.3% (active). In the case of `O=C(c1ccc2nc(N3CCOCC3)sc2c1)N1CCN(c2ccc(Cl)cc2)CC1`, the inhibition is reported as 39.5% (inactive). With `CC[C@@H]1Cc2cc(O)ccc2C2=C1c1ccc(O)cc1C[C@H]2CC` the inhibition was 58.9% (active). With `C=CCNC(=O)COC(=O)CNC(=O)c1cc(Cl)cc([N+](=O)[O-])c1` the inhibition was -0.359% (inactive). In the case of `N#Cc1ccc(C(=O)Nc2nc(-c3cccs3)c(C(=O)C(F)(F)F)s2)cc1`, the inhibition is reported as 9.92% (inactive). For `Cc1ccc(C(=O)O/N=C(\N)c2ccccn2)cc1Cl`, the inhibition was 28.2% (inactive). For `COc1ccc(-c2cc(C)nc3nc(N)nn23)cc1`, the inhibition was 9.96% (inactive). With `O=C(OCC(=O)c1cccs1)c1ccc([N+](=O)[O-])o1` the inhibition was 14.1% (inactive). With `Clc1cccc(-c2nc(NCC3CCCO3)c3ccccc3n2)c1` (configuration not stated) the inhibition was 26.8% (inactive). With `O=C(NCCN1C(=O)S/C(=C\c2cccnc2)C1=O)c1cccc(OC(F)F)c1` the inhibition was 43.2% (active). In the case of `Cc1ccc(-c2nc(COC(=O)c3c(C)noc3C)cs2)cc1`, the inhibition is reported as 1.5% (inactive). With `O=c1oc2ccccc2c(NC2CCCCC2)c1NS(=O)(=O)c1ccc(Cl)cc1` the inhibition was 21.4% (inactive). With `CC(C)COc1ccc(C(=O)OCC(=O)NCCC2=CCCCC2)cc1` the inhibition was 11.3% (inactive). For `COc1c(N2CCN(C(=S)Nc3ccccc3F)C(C)C2)c(F)cc2c(=O)c(C(=O)O)cn(C3CC3)c12` (configuration not stated), the inhibition was 2.41% (inactive). With `CC(Sc1nnc2c(n1)C1CCC2(C)C1(C)C)C(=O)Nc1ccccc1` (configuration not stated) the inhibition was 14.6% (inactive). In the case of `Nc1ncnc2c1ncn2[C@@H]1O[C@H](CNS(=O)(=O)c2ccc(-c3ccno3)s2)[C@@H](O)[C@H]1O`, the inhibition is reported as -1.72% (inactive). In the case of `CCC1C/C(=C/c2cccs2)C(=O)/C(=C/c2cccs2)C1` (configuration not stated), the inhibition is reported as 8.85% (inactive). For `COc1ccccc1Nc1nc(N)nc(CSC(=S)N2CCOCC2)n1`, the inhibition was 31.8% (inactive). In the case of `COC(=O)c1ccc(S(=O)(=O)N2CCc3ccccc3C2)cc1`, the inhibition is reported as -8.05% (inactive). For `COC(=O)CN(c1cccc(C(C)=O)c1)S(C)(=O)=O`, the inhibition was 12.6% (inactive).
